From PubChem
Menin MLL FP FL: inhibitors of human menin-MLL interaction, wild-type MLL peptide. Fluorescence polarization, fluorescein-MLL peptide displacement from menin. FP activity change, % at 61.4 µM. 290,000 tested, under 10 active. AID 1766; active = well fitted curve in the direction sought with a large enough effect in the polarisation, not every such curve was filed as active; inconclusive = small, poorly fitted or top-dose-only effect, or effect the other way, or a change in a side signal; inactive = no such curve, though single readings can be large or run the other way; the % refers to the polarisation; also: % of control where 0% means no effect
pAkt inh: blocks phosphorylation of Akt; Neuro2A IGF-stimulated pAkt S473 HTRF, 20 min; active compounds read low; activity change, % for hits at 50 µM; actives 0.32% (n = 360,000); in the data active = activity change below about -80%; inconclusive = mostly about -51% to -80%; also: % is scaled to controls: 0 for no effect and ±100 for the full control effect
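Single-point screen (50 µM final compound) in Neuro2A cells stimulated 20 min with 6 nM IGF at 37 deg C. After lysis, Ser473-phosphorylated Akt read by HTRF (ex 330 nm, em 615/665 nm) as the 665/615 ratio.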
IDH1 R132H inh: inhibitors of human mutant IDH1 R132H; actives 0.093% (n = 390,000); IDH1-R132H enzyme, NADPH consumption, diaphorase/resazurin fluorescence; AID 602179; O75874; Potency, µM (top dose mostly 76.6 µM), without a hit: at the top dose activity change, negative = inhibition, usual class: inhibitors; also: potency is read from the fitted curve at half-maximal effect; % is scaled to controls: 0 for no effect and ±100 for the full control effect; nearly all actives have a fitted effect of over 65% in size
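IDH1-R132H (0.5 ug/mL dispensed) in pH 7.5 Tris buffer was preincubated 30 min with compound, then given a substrate mix of 0.016 mM NADPH and 2 mM alpha-KG for 80 min at room temperature; remaining NADPH was read by diaphorase/resazurin fluorescence.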
LDHA inh: LDHA (human) enzyme inhibition; purified LDHA, NADH/diaphorase-resazurin fluorescence; active compounds read low; AID 1347041; activity change, % (values are at about 110 or 230 µM); actives 0.15% (n = 480,000); P00338; in the data active = activity change below about -30%; inconclusive = mostly about -25% to -30%;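 also: plate controls were DMSO wells for no effect and wells without enzyme for full effect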
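Human LDH5 (2 nM) was incubated with 0.06 mM NADH and 0.2 mM pyruvate for 5 min at room temperature in Tris pH 7.4. Remaining NADH was coupled through diaphorase/resazurin, and resorufin fluorescence was read at 0 and 20 min.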
Menin-MLL TR inh: inhibitors of human menin-MLL interaction, mutant MLL peptide; O00255; Menin + Texas Red MLL mutant peptide, fluorescence polarization; Potency, µM (series often up to 61.6 µM), without a hit: at the highest dose FP activity change, negative = inhibition, most hits filed as inhibitors; actives 0.23% (n = 270,000); active = well fitted inhibition curve with a large enough effect in the polarisation, with a control signal flat, not every such curve was filed as active; inconclusive = small, poorly fitted or top-dose-only effect, or effect the other way, or a change in a side signal; inactive = no such curve, though single readings can be large or run the other way; the % refers to the polarisation; also: potency is read from the fitted curve at half-maximal effect; % of control where 0% means no effect
Target sequence (O00255 whole entry, looked up): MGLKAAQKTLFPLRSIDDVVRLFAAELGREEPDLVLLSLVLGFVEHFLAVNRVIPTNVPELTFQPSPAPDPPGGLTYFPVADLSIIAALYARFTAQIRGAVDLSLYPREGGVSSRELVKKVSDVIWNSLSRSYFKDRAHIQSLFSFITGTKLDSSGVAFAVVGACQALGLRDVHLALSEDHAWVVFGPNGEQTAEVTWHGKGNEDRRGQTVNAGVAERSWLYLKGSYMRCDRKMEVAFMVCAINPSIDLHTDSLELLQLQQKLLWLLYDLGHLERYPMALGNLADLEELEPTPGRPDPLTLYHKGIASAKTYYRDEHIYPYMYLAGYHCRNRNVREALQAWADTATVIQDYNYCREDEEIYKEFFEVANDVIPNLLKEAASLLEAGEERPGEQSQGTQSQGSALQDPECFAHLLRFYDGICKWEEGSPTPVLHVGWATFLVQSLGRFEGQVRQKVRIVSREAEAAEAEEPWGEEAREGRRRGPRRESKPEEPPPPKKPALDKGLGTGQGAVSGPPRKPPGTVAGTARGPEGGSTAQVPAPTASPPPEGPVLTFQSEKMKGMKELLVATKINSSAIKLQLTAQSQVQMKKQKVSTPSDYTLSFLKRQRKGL
CXXC DNA block: inhibitors of human MLL CXXC domain-DNA interaction | Potency, µM (doses to about 115 µM), without a hit: at the highest dose activity change, negative = inhibition, hits mostly inhibitors | MLL-CXXC / FITC-HOXA9 DNA fluorescence polarization | actives 0.037% (n = 290,000) | Q03164; active = well fitted inhibition curve with a large enough effect in the polarisation, with a control signal flat, not every such curve was filed as active; inconclusive = small, poorly fitted or top-dose-only effect, or effect the other way, or a change in a side signal; inactive = no such curve, though single readings can be large or run the other way; the % refers to the polarisation; also: potency is read from the fitted curve at half-maximal effect
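Purified MLL-CXXC (added from a 7 uM solution) was preincubated 5 min at ambient with pinned compounds in 50 mM Tris-HCl pH 7.5, 50 mM NaCl, 1 mM DTT, 0.05% BSA. Fluorescein-labeled HOX-A9 DNA (50 nM solution) followed, 30 min, then polarization read.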
IDH1 autofl: interferes with resorufin fluorescence in IDH1 counter-screen; shares compounds with IDH1 R132H inh; Resorufin detection reagent fluorescence interference, cell-free; inhibition of signal, % at 51.2 µM; 750 tested, under 10 active;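 also: 0% = wells with normal resorufin and full inhibition = wells lacking resorufin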
WT IDH1 inh: wild-type IDH1 (human) inhibition counterscreen | shares compounds with IDH1 R132H inh | WT IDH1 enzyme, NADPH diaphorase/resazurin fluorescence | Potency, µM (highest dose often 115 µM), without a hit: at the top dose activity change, negative = inhibition, usual class: inhibitors | actives 9% (n = 750) | AID 623995;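 also: potency is read from the fitted curve at half-maximal effect; 0% = full WT IDH1 enzyme control and full inhibition = no enzyme wells; nearly all actives have a fitted effect of over 55% in size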
mIDH1 confirm: mutant IDH1 (human) inhibition, confirmed. shares compounds with IDH1 R132H inh. IDH1 R132H enzyme, NADPH diaphorase/resazurin fluorescence. Potency, µM (series often up to 76.6 µM), without a hit: at the top dose activity change, negative = inhibition, actives largely listed as inhibitors. actives 83% (n = 750). AID 624002; also: potency is read from the fitted curve at half-maximal effect; nearly all actives have a fitted effect of over 50% in size
Starred values were filed as active, the others as inactive; i = inactive; ? = inconclusive; · = no result given. The list is not random: actives were taken first. Their share in the collection is about 0.54%. Unless noted, calls follow the shape of the dose curve; as a rule, active = well fitted curve in the direction sought with a large enough effect; inconclusive = small, poorly fitted or top-dose-only effect, or another doubt; inactive = no such curve, though single readings can be large; an effect the other way counts as inactive or inconclusive.

SMILES | Menin MLL FP FL | pAkt inh | IDH1 R132H inh | LDHA inh | Menin-MLL TR inh | CXXC DNA block | IDH1 autofl | WT IDH1 inh | mIDH1 confirm
CC(=O)N1CCc2c(sc3c2c(=O)n(-c2ccccc2Cl)c(=O)n3Cc2cccc(C)c2)C1 | · | · | 32µM* | 4 | · | · | 1 | 20µM* | 16µM*
CC1(C)CC(=O)C2=C(C1)N1C(=C(C#N)C2c2ccccc2Cl)N=C(N)c2ccccc21 (configuration not stated) | 0 | i | ? | -2 | 17% | 11% | -1 | 3% | 16µM*
CCCCc1ccc(Nc2ncnc3c2cnn3-c2ccccc2)cc1 | · | · | · | -2 | · | · | · | · | ·
Cc1ccc(-c2noc(CN3CCCc4c(C(=O)NC(C)C)cccc43)n2)cc1 | · | · | · | 9 | · | · | · | · | ·
COC(=O)CSc1nc(N)c2c3c(sc2n1)CCCC3C (configuration not stated) | · | · | · | -5 | · | · | · | · | ·
COc1ccc(S(=O)(=O)Nc2ccc(Cc3ccncc3)cc2)cc1C | · | i | 1% | -2 | · | 15% | · | · | ·
CCOC(=O)c1ccc(Oc2c(C(F)(F)F)oc3cc(OS(C)(=O)=O)ccc3c2=O)cc1 | · | · | · | 9 | · | · | · | · | ·
C=CCSC1=N/C(=C\c2cc(OCC)c(OC(C)=O)c([N+](=O)[O-])c2)C(=O)S1 | 13 | i | ? | -9 | ? | ? | 2 | ? | 25µM*
O=C1CCSC2(C(=O)N(Cc3ccc(F)cc3)c3ccccc32)N1c1cccc(F)c1 (configuration not stated) | · | · | 28µM* | -1 | · | · | -1 | -17% | ?
N#Cc1cccc(C(=O)Nc2cccc(OC3CCCC3)c2)c1 | · | · | · | 11 | · | · | · | · | ·
Cc1ccc(CSc2nnc(-c3ccc(NS(=O)(=O)c4ccccc4)cc3)o2)cc1 | 7 | i | -7% | -1 | ? | 4% | · | · | ·
Cn1cc(S(=O)(=O)c2cccc(Cl)c2)c(=O)c2cc(F)c(N3CCCCC3)cc21 | · | · | ? | 1 | · | · | 3 | 3% | 13µM*
Cc1cc(/C=N/n2c(COc3ccccc3)nc3ccccc3c2=O)c(O)c([N+](=O)[O-])c1 | 14 | i | ? | -2 | ? | 19% | 6 | 4% | 32µM*
O=c1cc(CCl)[nH]c2nc3ccccc3n12 | 0 | i | 18% | -2 | · | 1% | · | · | ·
CCc1ccc(C2c3c(-c4ccccc4O)n[nH]c3C(=O)N2Cc2ccncc2)cc1 (configuration not stated) | · | · | 35µM* | -5 | · | · | -3 | 0% | 28µM*
CCNC(=O)/C(C#N)=C/c1c(N(Cc2ccccc2)Cc2ccccc2)nc2ccccn2c1=O | 0 | i | ? | 0 | ? | 10% | -4 | 1% | 20µM*
